Data on six compounds can be found in PubChem BioAssay (NCATS).

Values without a mark were called inactive. Records with an inconclusive call do not appear. Activity calls are given as the source filed them. Calls come from the whole dose curve; as a rule, active = well fitted curve in the direction sought with a large enough effect; inconclusive = small, poorly fitted or top-dose-only effect, or another doubt; inactive = no such curve, though single readings can be large; an effect the other way counts as inactive or inconclusive.

Test [1] deals with Zika virus NS2B-NS3 protease (linked construct). As to the kind of experiment: Primary screen NINDS Rhodamine qHTS for Zika virus inhibitors (AID 1347160). Note: nearly all actives have a fitted effect of over 55% in size. Note: potency is the fitted concentration of half-maximal effect. The essentials: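 Kinetic fluorescence (Ex 480 nm, Em 540 nm) over 15 min with 1.5 microM Rhodamine110 peptide and 25 nM linked protease.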
A general note: In qHTS, concentration-response curves come from the screen itself.

The target of test [2] is Calcium and integrin-binding protein 1 (Homo sapiens) (UniProt Q99828). In words: Primary qHTS for Identification of Calcium Integrin Binding Protein 1 (CIB1) Competitor (AID 1508620).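 Note: GST tagged CIB1 binding a fluorescein labelled alphaIIb integrin peptide tracer; top concentration of the series differs between compounds; % is set by controls: 0 for no effect and ±100 for the full control effect.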 The method, boiled down:
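Fluorescence polarization competition: GST-tagged CIB1 (1 uM final) preincubated with compound 15 min at room temperature, then FITC-labelled alphaIIb peptide (100 nM final) added. After 15 min at room temperature, polarization read at Ex 480/Em 540.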

The target in test [3] is Glutathione peroxidase 1 (Homo sapiens) (UniProt P07203). As to the kind of experiment: Primary qHTS Assay for Inhibitors of Recombinant Selenoprotein Glutathione Peroxidase 1 (GPX1) (AID 1845191). Note: nearly all actives have a fitted effect of over 65% in size. The essentials: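 GR-coupled assay: compounds preincubated 30 min at room temperature with GPX1, then reaction started with CHP; final 10 nM GPX1, 1 mM GSH, 0.5 mM CHP, 0.5 mM NADPH, 100 nM GR, 0.01% BSA, pH 7.5 Tris buffer. NADPH fluorescence (340/450 nm) read at 0 and 15 min.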
Chain of Glutathione peroxidase 1 (Homo sapiens) (P07203 whole entry, looked up): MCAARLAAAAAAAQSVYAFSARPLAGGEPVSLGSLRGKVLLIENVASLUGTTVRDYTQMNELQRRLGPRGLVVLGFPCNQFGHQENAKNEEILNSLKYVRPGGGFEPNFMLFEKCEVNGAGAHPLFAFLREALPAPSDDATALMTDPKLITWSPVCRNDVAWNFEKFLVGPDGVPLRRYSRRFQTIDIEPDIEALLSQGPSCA

Test [4] has as its target Phospholipid hydroperoxide glutathione peroxidase GPX4 (Homo sapiens) (UniProt P36969). As to the kind of experiment: Primary qHTS Assay for Inhibitors of Recombinant Selenoprotein Glutathione Peroxidase 4 (GPX4) (AID 1845192). Note: nearly all actives have a fitted effect of over 65% in size. The essentials: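 GR-coupled assay: recombinant GPX4 preincubated 30 min with compound at room temperature; final 200 nM GPX4, 1 mM GSH, 0.5 mM cumene hydroperoxide, 0.5 mM NADPH, 100 nM GR, 0.01% BSA, pH 7.5 Tris. NADPH fluorescence (340/450 nm) read at 0 and 15 min.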

Test [5] concerns the target Luciferin 4-monooxygenase (Photinus pyralis) (UniProt P08659). In words: Primary firefly luciferase (FLuc) qHTS assay for identification of artifact compounds. (AID 1845220). Note: nearly all actives have a fitted effect of over 60% in size. As to conditions: outcome: dose series up to 54.1 µM unless noted. The method, boiled down:
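Titrated compounds were incubated 15 min at RT, protected from light, with luciferin and ATP at 10 uM; reaction started with 10 nM FLuc, luminescence imaged at 5 min, and concentration-response fitted by Hill equation.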

The nature of test [6]: Primary fluorescence-based thiol-reactive (MSTI) qHTS assay for identification of artifact compounds. (AID 1845221). Note: nearly all actives have a fitted effect of over 65% in size. Note: potency is the fitted concentration of half-maximal effect. The essentials: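 Thiol-reactive compounds detected by quenching of 4 uM MSTI fluorescence (525/598 nm) after 1 h room-temperature dark incubation in PBS pH 7.4, 2% DMSO. qHTS titration; percent inhibition Hill-fitted against Acetyl-MSTI/MSTI controls.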
Test [7] has as its system Nanoluciferase (engineered Oplophorus gracilirostris luciferase). As to the kind of experiment: Primary Nanoluciferase (NLuc) qHTS assay for identification of artifact compounds. (AID 1845222).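 Note: NLuc secreted into diluted conditioned medium of S16 cells; 0% = DMSO and -100% = no enzyme.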 The essentials: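 qHTS format, against NLuc in S16 cell-conditioned medium. Nano-Glo substrate 1:100 was added after 15 min at room temperature. Luminescence was taken after a further 5 min.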

The nature of test [8]: Primary redox qHTS assay for identification of artifact compounds. (AID 1845223).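 Note: 0% = DMSO and 100% = reference compound.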 The method, boiled down: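 Amplex Red (25 uM) and HRP (250 mU/mL) in HBSS, with compounds for 15 min, then 250 uM DTT for 30 min, room temperature, dark. Fluorescence 525/598 nm read; normalized to DMSO and 10 uM DA3003; Hill fit.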
For a further test, the system named is NIH3T3. In words: Cytotoxic Profiling of Annotated Libraries Using Quantitative High-Throughput Screening (AID 1296008). For max response: % is set by controls: 0 for no effect and ±100 for the full control effect. Note: nearly all actives have a fitted effect of over 60% in size. Note: potency is the fitted concentration of half-maximal effect. As to conditions: Five cell lines viability, CellTiter-Glo ATP luminescence, 48-72 h; max response: active compounds read low. The method, boiled down: (§1)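 Cells exposed to compounds for 48 or 72 hr at 37 degrees Celsius. Viability read as ATP-coupled luminescence with CellTiter-Glo after 10 min at room temperature.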

The subject of a further test is Es-2. In words: Primary qHTS to identify gynecologic anti-cancer compounds using libraries of approved drugs and bioactive compounds (AID 1345084). Note: nearly all actives have a fitted effect of over 55% in size. Note: potency is the fitted concentration of half-maximal effect. The following applies: Gynecologic cancer cell panel viability, ATPlite luminescence, 48 h; series mostly up to 57.5 µM. The essentials: (§2)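 Five-point cytotoxicity, 48 h drug exposure at 37 C, 5% CO2, on cells seeded 16 h beforehand. ATP content read by ATPlite luminescence.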

A further test deals with JEG-3. Described as above. As to conditions: Gynecologic cancer cell panel viability, ATPlite luminescence, 48 h; series mostly up to 57.5 µM. The method, boiled down: as §2
The test system of another test is OV90. The test is described as above. The following applies: Gynecologic cancer cell panel viability, ATPlite luminescence, 48 h; series mostly up to 57.5 µM. The method, boiled down: as §2
For orientation: Cellular ATP, detected with luciferase, serves as a proxy for viable cell number.

A further test has as its system Tov-21-G. The description is as above. As to conditions: Gynecologic cancer cell panel viability, ATPlite luminescence, 48 h; series mostly up to 57.5 µM. The essentials: as §2
The next test has as its system Tov112D. The description is as above. The following applies: Gynecologic cancer cell panel viability, ATPlite luminescence, 48 h; series mostly up to 57.5 µM. The method, boiled down: as §2
The next test has as its system HaCat. In words: Cytotoxic Profiling of Annotated Libraries Using Quantitative High-Throughput Screening (AID 1296008). For max response: % is set by controls: 0 for no effect and ±100 for the full control effect. Note: nearly all actives have a fitted effect of over 60% in size. Note: potency is the fitted concentration of half-maximal effect. The following applies: Five cell lines viability, CellTiter-Glo ATP luminescence, 48-72 h; max response: active compounds read low. The method, boiled down:
as §1

The next test has as its system C33A. As to the kind of experiment: Primary qHTS to identify gynecologic anti-cancer compounds using libraries of approved drugs and bioactive compounds (AID 1345084). Note: nearly all actives have a fitted effect of over 55% in size. Note: potency is the fitted concentration of half-maximal effect. The following applies: Gynecologic cancer cell panel viability, ATPlite luminescence, 48 h; series mostly up to 57.5 µM. The method, boiled down:
as §2

In a further test the test system is CAOV3. The test is described as above. As to conditions: Gynecologic cancer cell panel viability, ATPlite luminescence, 48 h; series mostly up to 57.5 µM. The method, boiled down: as §2
In a further test the test system is CASKI. Described as above. The following applies: Gynecologic cancer cell panel viability, ATPlite luminescence, 48 h; series mostly up to 57.5 µM. The essentials: as §2
The subject of a further test is PA-1. Described as above. The following applies: Gynecologic cancer cell panel viability, ATPlite luminescence, 48 h; series mostly up to 57.5 µM. The method, boiled down:
as §2

The next test deals with Hek293T. The test is described as above. The following applies: Gynecologic cancer cell panel viability, ATPlite luminescence, 48 h, control line for the selectivity index; series mostly up to 57.5 µM. The method, boiled down: as §2

Chain of Calcium and integrin-binding protein 1 (Homo sapiens) (Q99828 whole entry, looked up): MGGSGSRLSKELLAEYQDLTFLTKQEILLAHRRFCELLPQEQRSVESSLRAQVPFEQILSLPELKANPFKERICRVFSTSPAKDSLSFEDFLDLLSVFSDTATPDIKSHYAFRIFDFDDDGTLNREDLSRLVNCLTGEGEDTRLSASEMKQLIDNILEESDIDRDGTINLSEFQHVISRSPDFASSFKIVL
Chain of Phospholipid hydroperoxide glutathione peroxidase GPX4 (Homo sapiens) (P36969 whole entry, looked up): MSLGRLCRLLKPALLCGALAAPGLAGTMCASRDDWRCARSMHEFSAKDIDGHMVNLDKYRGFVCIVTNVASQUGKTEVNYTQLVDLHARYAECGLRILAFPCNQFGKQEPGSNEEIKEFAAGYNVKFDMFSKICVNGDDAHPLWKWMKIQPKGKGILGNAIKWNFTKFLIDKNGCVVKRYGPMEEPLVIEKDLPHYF

In the case of `C[C@]12CC[C@H](O[C@@H]3O[C@H](CO)[C@@H](O)[C@H](O)[C@H]3O)CC1=CC[C@@H]1C2CC[C@]2(C)[C@@H](C3=CC(=O)OC3)CC[C@]12O` (stereo partly specified), the Potency result in test [1], in [2], in test [3], in test [4], in test [6] and in test [7] was “inactive” throughout. The Potency entry (in [8]; in the test with JEG-3; in the test with OV90) was “inactive” throughout. Moreover, in [5], the outcome was “inactive [at 25.7 µM]”. Further, the max response in the test with NIH3T3 was 0.891%. The Potency with Es-2 is 10000 nM (active); in the test on Tov-21-G, 6310 nM (active); with Tov112D, 3160 nM (active).
With `C=C1C(=O)OC2/C=C(\COO)CC/C=C(\COC(C)=O)CC(OC(=O)C(C)CC)C12` (stereo unspecified), the Potency entry in [1], in test [2], in test [3], in [4], in test [6] and in test [7] was “inactive” throughout. In addition, the Potency result (in [8]; with C33A; in the test on CAOV3; in the test on CASKI; in the test on Es-2; with JEG-3) was “inactive” each time. Moreover, the Potency result in the test on PA-1, with Tov-21-G and with Tov112D was “inactive” throughout. Besides, the outcome (in test [5]; with HaCat) was inactive.
For the compound `CC/C=C/C=C/C1(C)OC(OC)=C(C(=O)C2C(C)C(=O)c3cc(OC)c(O)c(O)c3C2(C)O)C1=O` (stereo unspecified), the Potency is 10000 nM (active) in test [1] and 1300 nM (active) in test [6]. For the same compound, the Potency entry (in test [2]; in [3]; in test [4]; in test [7]; in test [8]; in the test with C33A) was “inactive” in each case. Moreover, the Potency result in the test on CAOV3, in the test with CASKI, with Hek293T, in the test on JEG-3, in the test with OV90 and in the test with Tov112D was “inactive” in each case. In test [5], the outcome was “inactive [at 25.7 µM]”.
On to `C[C@]12CC[C@H](O)CC1=CC[C@@H]1C2CC[C@]2(C)[C@@H](C3=CC(=O)OC3)CC[C@]12O` (stereo partly specified), for which the Potency entry (in [1]; in test [2]; in test [6]; in test [7]; in test [8]; with CASKI) was “inactive” throughout. Further, the result in test [5] was inactive. Besides, the max response in the test with NIH3T3 is -1.39%. For the same compound, the Potency in the test with Es-2 is 11200 nM (active); in the test with Tov-21-G, 10000 nM (active); in the test on Tov112D, 7080 nM (active).
On to `C[C@@H]1O[C@@H](O[C@H]2CC[C@@]3(C)C(CC[C@@H]4C3CC[C@]3(C)[C@@H](C5=CC(=O)OC5)CC[C@]43O)C2)[C@H](O[C@@H]2O[C@H](CO)[C@@H](O)[C@H](O)[C@H]2O)[C@H](O)[C@H]1O` (stereo partly specified), for which the Potency result in [1], in test [2], in [3], in test [4], in test [6] and in test [7] was “inactive” each time. Moreover, the compound was called inactive in test [5]. Also, the Potency is 2170 nM (active) with HaCat; 562 nM (active) with C33A; 1000 nM (active) in the test with CAOV3; 891 nM (active) in the test with Es-2; 891 nM (active) in the test with Hek293T; 2820 nM (active) in the test with JEG-3. Also, the Potency in the test with PA-1 was 1000 nM (active); in the test on Tov-21-G, 708 nM (active); with Tov112D it was 224 nM (active). For the same compound, in the test with NIH3T3, the max response was -13.4%.
Regarding `CCOC(=O)c1ccc(-c2ccc(OC(=O)N(C)Cc3cccc(-c4ccncc4)c3)cc2)cc1`, the Potency result in test [2], in test [3], in [4], in [6], in test [7] and in test [8] was “inactive” each time. The Potency entry in the test with CAOV3, in the test on CASKI, in the test with Es-2, in the test on Hek293T, in the test with JEG-3 and in the test on OV90 was “inactive” throughout. The Potency entry with PA-1, in the test on Tov-21-G and with Tov112D was “inactive” throughout. Also, the call in [5] was inactive. Further, the max response in the test on HaCat is -8.03%.
